# High-throughput results deposited in PubChem by several laboratories.
# Compounds with a hit are over-represented: about 1.2% of the library has one in this group of screens.
# cytoskel mod: modifiers of cytoskeleton assembly | AID 836 | 91,000 compounds, 0.18% hits | HUVEC TNFa F-actin phalloidin imaging, high content | inhibition, % at 2 µM;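 active = inhibition above the batch mean plus 3 SD and confirmed as a hit by visual image inspection, cut at about 30% in these data, passing the limit was not always enough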
# sdo1 growth: restores growth of sdo1-depleted yeast; 140,000 compounds, 0.21% hits; z-score at 10 µM; AID 817; S. cerevisiae sdo1-depleted JHY4D growth rescue, OD600 30 h; hits give high values; pdr5 snq2 efflux-pump mutant strain;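 active = z-score above 3 at both the 24 hr and the 30 hr optical density reads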;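 also: z-score against mean and SD of all compound wells on the same plate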
# TNFa cytotox: toxic to HUVEC cells under TNF alpha stimulation; 93,000 compounds, 0.17% hits; AID 848; HUVEC TNFalpha-stimulated, Hoechst cell count, imaging; cell count reduction, % at 2 µM;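 active = cell count reduction exceeding the screen mean by over 5 SD, scaled to untreated wells per plate, cut at about 78% in these data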;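 also: cells counted after 24 h of TNF alpha exposure following the 1 h pretreatment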
# Phagocyt inh: inhibitors of macrophage phagocytosis; J774A.1 macrophage IgG-bead phagocytosis, imaging; inhibition, % at 5 µM; 110,000 compounds, 0.07% hits;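 active = inhibition above the mean of the plate negative controls plus 5 SD, cut at about 13% in these data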;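 also: phagocytic index as fraction of beads internalized from green versus red external bead signal; plate controls were DMSO negative control for no effect and cytochalasin-D positive control for full effect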
# E-sel TNF inh: TNF alpha driven E-selectin expression inhibition; HUVEC TNFa-induced E-selectin immunofluorescence, high content; inhibition, % at 2 µM; 120,000 compounds, 0.71% hits; AID 1246;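 active = inhibition above the batch mean plus 3 SD, and confirmed as a hit on visual image review, cut at about 43% in these data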;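 also: 0% = TNF-stimulated DMSO wells and 100% = unstimulated control wells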
# VCAM1 TNFa inh: reduces TNF alpha induced VCAM1 expression in HUVEC; inhibition, % at 2 µM; 95,000 compounds, 0.48% hits; HUVEC TNFa-induced VCAM-1 immunofluorescence, high-content imaging; AID 802;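 active = inhibition above the batch mean plus 3 SD, with images confirmed as a hit by eye, cut at about 37% in these data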;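 also: 0% = TNF-stimulated DMSO wells and 100% = unstimulated control wells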
# * marks the source's active call; other numbers are inactive results; . = not tested or not shown; [ ] = another dose, or the depositor's remark.
SMILES,cytoskel mod,sdo1 growth,TNFa cytotox,Phagocyt inh,E-sel TNF inh,VCAM1 TNFa inh
COc1ccc(C(O)C(CN2CCOCC2)c2ccccc2)cc1F (centres undefined),-3,0.16,-17,2,18,13
Nc1ccc(Br)cc1-c1nc2ccccc2[nH]c1=O,.,.,.,.,100*,.
O=C(O)C(=O)/C(=C\c1cccc2ccccc12)c1ccc2ccccc2n1,-11,-1,-13,0,2,3
C=CCN1C(c2ccc(Br)cc2)=CS/C1=C(/C#N)c1nnc(N2CCOCC2)n1-c1ccccc1,.,-0.44,.,-6,9,.
Cc1ccccc1OCCCC(=O)Nc1ccc(N2CCOCC2)cc1,.,0.69,.,-1,76*,.
CCCCCc1nc2ccccc2c(=O)n1N,19,-1.6,10,0,-36,1
Cc1ccc(CNC(=O)C2CCN(S(=O)(=O)c3c(C)noc3/C=C/c3ccco3)CC2)cc1,-14,-1.1,42,.,57*,-14
Cc1ccccc1NC1=C/C(=N\S(=O)(=O)c2cccs2)c2ccccc2C1=O,-2,-2.6,32,0,76*,86*
O=c1ccc2ccc(OCc3nnc(-c4ccccc4Br)o3)cc2o1,19,-1.5,-4,1,73*,-8
Cc1ccc(C)c(NC(=O)CN(C)C(=O)c2nn(C)c(=O)c3ccccc23)c1,.,.,.,.,-39,.
CCOC(=O)C1CCN(CCC(=O)Nc2ccc(C)c(C)c2)CC1,.,.,.,.,-2,.
CSc1nc(-c2ccccc2)nn1C(=O)c1ccc(Cl)cc1,2,0.57,-6,.,-9,14
Cc1cccc(NC(=O)CSc2nc3ccc(NC(=O)CSc4nnnn4-c4ccccc4)cc3s2)c1C,-20,-0.86,25,-1,-35,44*
C/C(=N\NC(=O)CN(c1ccccc1Br)S(C)(=O)=O)c1ccc2c(c1)OCCO2,.,0.45,.,-1,66*,.
COc1cccc(=O)c2c(C)n(-c3cc(C)cc(C)c3)c(C)c12,-9,-0.77,-27,.,67*,-19
CCOc1ccc(NS(=O)(=O)c2ccc(C)c(C(=O)NCCCn3ccnc3)c2)cc1,.,.,.,.,0,.
CCN(CC)c1nc(-c2ccccn2)nc(-c2ccccc2)c1C#N,.,.,.,.,5,.
NC(=O)CSc1nnc(-c2cccs2)n1-c1ccccc1,3,-0.09,-4,.,16,11
CCN(CC)S(=O)(=O)c1cc(C(=O)Nc2nncs2)c(Cl)cc1Cl,5,-0.28,.,26*,-33,2
CC(C)CN(C(=O)COC(=O)Cc1c[nH]c2ccccc12)C1CCS(=O)(=O)C1 (centres undefined),41,-0.47,-25,-4,.,-4
CN(C)c1cccc(C(=O)Nc2ccc(N3CCOCC3)cc2)c1,32*,-0.36,-46,0,6,1
Cc1cc(N2CCCCC2)nc(NCc2ccccc2)n1,-2,-0.41,-10,.,72*,9
COC(=O)c1cscc1NC(C)=O,30*,0.74,-20,1,9,9
Cc1cc(C)cc(NC(=O)CC2NCCNC2=O)c1 (centres undefined),22,0.26,-29,0,.,86*
CC(Sc1nc(N)cc(=O)[nH]1)C(=O)NC1CCCCC1 (centres undefined),-7,0.56,-10,-4,-24,94*
SMILES,cytoskel mod,sdo1 growth,TNFa cytotox,Phagocyt inh,E-sel TNF inh,VCAM1 TNFa inh
Cc1ccc(NC2=C/C(=N/S(=O)(=O)c3cccs3)c3ccccc3C2=O)cc1C,.,1,.,2,-4,.
O=S(=O)(c1cccs1)N1CCN(CC(O)COC2CCCc3ccccc32)CC1 (centres undefined),-23,0.01,-2,1,18,-3
O=C(CSc1nc(-c2ccco2)cc(C(F)(F)F)n1)NCCc1ccccc1,-1,-1,-16,2,11,-11
CCOC(=O)c1sc(NC(=O)CSc2nnnn2-c2ccccc2)nc1C,13,-1,-18,-1,17,-2
COc1cc(S(=O)(=O)N(Cc2ccccn2)Cc2ccco2)ccc1-n1cnnn1,-10,0.26,-3,.,55*,-1
CCOC(=O)C1CCCN(C(=O)COC(=O)c2cc(=O)c3ccccc3o2)C1 (centres undefined),-18,-0.14,1,-2,64*,-5
O=C(O)C1C2C=CC(O2)C1C(=O)Nc1ccc(S(=O)(=O)N2CCc3ccccc32)cc1 (centres undefined),2,-0.5,0,2,12,14
COc1ccc2c(c1)sc(=N)n2C,.,.,.,.,35,.
COc1ccc(NC(=O)Cn2nnc(-c3ccccc3NC(=O)c3cccs3)n2)cc1,-6,0.22,-12,0,7,-3
Cc1cc(=O)[nH]c(SCC(=O)NCc2ccco2)n1,31,1.3,19,.,100*,10
Cc1ccc2nc3cc([N+](=O)[O-])cc([N+](=O)[O-])c3cc2c1,.,.,.,.,99*,.
COc1ccc(CCCc2nnc(SCC(=O)Nc3ccccc3F)o2)cc1,.,.,.,.,6,.
COc1ccc(NC(=O)/C(Cl)=C(/Cl)S(=O)(=O)Cc2ccc(C)cc2)cn1,-24,-2.7,30,-1,72*,51*
CC(C)N1CCc2[nH]c(=S)[nH]c(=O)c2C1,.,0.95,.,-4,-19,.
COc1ccc(C2C3=C(CC(C)(C)CC3=O)Nc3cc4c(cc32)OCO4)cc1 (centres undefined),-25,-1.6,5,2,6,16
CCCOc1ccc(C(=O)C(CN2CCOCC2)c2ccccc2)cc1 (centres undefined),-2,-2.3,-13,.,18,50*
COCCNC(=O)c1cc2nc3c(c(C(F)(F)F)n2n1)CCc1ccccc1-3,.,.,.,.,29,.
COC(=O)c1ccccc1NC(=O)C1CC(=O)N(C2CCCCC2)C1 (centres undefined),.,-0.21,.,-1,-42,.
COC(=O)c1ccccc1NS(=O)(=O)c1ccc2c3c(cccc13)C(=O)N2,-6,.,11,-1,74*,-19
CCOC(=O)C1C(C)=C(Nc2ccc(OC)cc2)C(=O)N1c1ccc(OC)cc1 (centres undefined),.,0.06,.,-3,.,.
Cn1nnc(NC(=O)c2ccccc2)n1,0,1.8,-18,.,-29,-10
Cn1nc(-c2ccccc2)c2ncc(C(F)(F)F)cc21,.,.,.,.,12,.
C=CCNC(=O)c1c(Cl)cccc1Cl,47*,0.07,.,.,-17,-32
COc1coc(C(O)C[N+](=O)[O-])cc1=O (centres undefined),.,1.5,.,-3,.,.
Cn1nc(C(F)(F)F)c(C(=O)Nc2ccc(F)cc2F)c1Sc1ccc(C(F)(F)F)cc1,63*,-0.06,1,.,1,-6
SMILES,cytoskel mod,sdo1 growth,TNFa cytotox,Phagocyt inh,E-sel TNF inh,VCAM1 TNFa inh
O=C(CC1(c2ccc(Cl)cc2)C2CC3CC(C2)CC1C3)NCCO (centres undefined),.,.,.,.,9,.
COc1ccc2cc(CCNC(=O)C(C)C)c(=O)[nH]c2c1,.,0.84,.,0,96*,.
O=C(O)CN(c1ccccc1)S(=O)(=O)c1cc(C(F)(F)F)cc(C(F)(F)F)c1,.,.,.,.,10,.
CN(CCC#N)C(=O)COC(=O)c1ccc(Cl)c(S(N)(=O)=O)c1,0,0.75,8,1,-1,4
Cc1ccc(S(=O)(=O)N(c2nc(NC(C)C)nc(NC(C)C)n2)n2cnnc2)cc1,.,1.1,.,-9,4,.
Cc1ccc(/C=C2\SC(N)=NC2=O)s1,.,1.4,.,-9,95*,.
